# Assay results taken from publication PMC7862700, “An all-to-all approach to the identification of sequence-specific readers for epigenetic DNA modifications on cytosine”.
# Tests used:
# Assay in all cases: DAPPL (digital affinity profiling via proximity ligation, sequencing); 10 mM Tris-HCl pH 7.5, 50 mM NaCl, 1 mM DTT, 4% glycerol, room temperature, 30 min; GST-TFs on glutathione beads, 16-mer random dsDNA library, 0.1% formaldehyde crosslink after washing; high values mean tight binding
# [1] = target: T1, FLI1 (Homo sapiens, UniProt Q01543 1-452); details: protein: recombinant; tags: N-terminal GST; dsDNA, one strand shown
# T1 sequence: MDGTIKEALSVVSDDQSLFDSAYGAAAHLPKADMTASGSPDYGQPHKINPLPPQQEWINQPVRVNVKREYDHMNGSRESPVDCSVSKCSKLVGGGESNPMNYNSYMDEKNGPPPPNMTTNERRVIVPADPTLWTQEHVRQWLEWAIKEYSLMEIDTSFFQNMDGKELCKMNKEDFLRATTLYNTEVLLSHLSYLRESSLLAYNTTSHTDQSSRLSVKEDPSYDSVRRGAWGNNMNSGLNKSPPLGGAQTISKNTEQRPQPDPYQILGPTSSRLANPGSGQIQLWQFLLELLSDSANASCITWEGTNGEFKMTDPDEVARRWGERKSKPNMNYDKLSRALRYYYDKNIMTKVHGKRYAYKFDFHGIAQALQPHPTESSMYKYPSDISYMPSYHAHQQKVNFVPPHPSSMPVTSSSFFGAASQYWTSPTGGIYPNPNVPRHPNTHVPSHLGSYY
# Method in brief: (§1)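 Sequencing on an Illumina NextSeq500 followed washing, crosslinking with 0.1% formaldehyde, proximity ligation (BsaI/T4 ligase, 1 h, 37 °C) and PCR amplification of pools that had been incubated for 30 min at room temperature with 200 nmole of a random double-stranded 16-mer DNA library in Tris/NaCl/DTT/glycerol buffer. Each pool held DNA-barcoded human transcription factors, expressed in yeast as GST fusions and captured on glutathione beads, plus a tag-only sample. Binding signal is a hexamer's read frequency for a factor divided by its frequency in the tag-only sample.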
# [2] = target: T2, ELK1 (Homo sapiens, UniProt P19419 1-428); details: protein: recombinant; tags: N-terminal GST; dsDNA, one strand shown
# T2 sequence: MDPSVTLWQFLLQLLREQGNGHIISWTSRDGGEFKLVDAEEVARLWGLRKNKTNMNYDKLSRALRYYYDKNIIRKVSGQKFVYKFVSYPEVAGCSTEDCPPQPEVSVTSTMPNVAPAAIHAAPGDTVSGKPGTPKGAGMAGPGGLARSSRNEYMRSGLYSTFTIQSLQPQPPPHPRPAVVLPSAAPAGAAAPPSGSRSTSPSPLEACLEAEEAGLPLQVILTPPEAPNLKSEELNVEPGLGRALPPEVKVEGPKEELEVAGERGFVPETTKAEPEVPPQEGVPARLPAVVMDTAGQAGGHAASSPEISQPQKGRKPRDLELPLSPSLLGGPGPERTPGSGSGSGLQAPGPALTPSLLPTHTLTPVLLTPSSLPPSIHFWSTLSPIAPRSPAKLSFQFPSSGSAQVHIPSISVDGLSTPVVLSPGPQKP
# Method in brief: as §1
# [3] = target: T3, GABPA (Homo sapiens, UniProt Q06546 1-454); details: protein: recombinant; tags: N-terminal GST; dsDNA, one strand shown
# T3 sequence: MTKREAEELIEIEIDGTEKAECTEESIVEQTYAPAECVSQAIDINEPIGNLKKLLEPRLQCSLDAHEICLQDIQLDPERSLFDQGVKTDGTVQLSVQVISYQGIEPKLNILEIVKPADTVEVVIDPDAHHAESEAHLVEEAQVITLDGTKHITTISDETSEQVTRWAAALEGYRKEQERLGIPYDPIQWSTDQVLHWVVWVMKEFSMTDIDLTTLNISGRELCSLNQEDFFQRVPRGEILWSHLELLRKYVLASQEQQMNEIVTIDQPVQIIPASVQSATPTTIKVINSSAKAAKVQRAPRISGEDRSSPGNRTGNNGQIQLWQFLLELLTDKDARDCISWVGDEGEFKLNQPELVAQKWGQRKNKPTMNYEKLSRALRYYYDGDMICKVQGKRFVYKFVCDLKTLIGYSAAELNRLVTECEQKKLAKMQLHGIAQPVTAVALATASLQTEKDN
# Method in brief: as §1
# [4] = target: T4, ERG (Homo sapiens, UniProt P11308 1-479); details: protein: recombinant; tags: N-terminal GST; dsDNA, one strand shown
# T4 sequence: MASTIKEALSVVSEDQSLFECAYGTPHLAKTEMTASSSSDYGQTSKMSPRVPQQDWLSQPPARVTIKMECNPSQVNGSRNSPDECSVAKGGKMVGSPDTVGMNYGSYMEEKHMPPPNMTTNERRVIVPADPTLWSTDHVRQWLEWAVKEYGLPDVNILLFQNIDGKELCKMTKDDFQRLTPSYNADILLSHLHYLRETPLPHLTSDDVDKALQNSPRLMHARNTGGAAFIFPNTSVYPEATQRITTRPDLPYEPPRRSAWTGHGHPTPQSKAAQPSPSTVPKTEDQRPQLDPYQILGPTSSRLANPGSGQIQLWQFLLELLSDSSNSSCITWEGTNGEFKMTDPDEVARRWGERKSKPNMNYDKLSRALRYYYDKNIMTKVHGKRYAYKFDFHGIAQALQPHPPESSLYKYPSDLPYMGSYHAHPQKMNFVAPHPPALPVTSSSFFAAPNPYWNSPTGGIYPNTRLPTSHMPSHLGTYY
# Method in brief: as §1
# [5] = target: ELF1 (Homo sapiens, UniProt P32519 1-619); details: protein: recombinant; tags: N-terminal GST; dsDNA, one strand shown
# Method in brief: as §1
# [6] = target: T5, EHF (Homo sapiens, UniProt Q9NZC4 1-300); details: protein: recombinant; tags: N-terminal GST; dsDNA, one strand shown
# T5 sequence: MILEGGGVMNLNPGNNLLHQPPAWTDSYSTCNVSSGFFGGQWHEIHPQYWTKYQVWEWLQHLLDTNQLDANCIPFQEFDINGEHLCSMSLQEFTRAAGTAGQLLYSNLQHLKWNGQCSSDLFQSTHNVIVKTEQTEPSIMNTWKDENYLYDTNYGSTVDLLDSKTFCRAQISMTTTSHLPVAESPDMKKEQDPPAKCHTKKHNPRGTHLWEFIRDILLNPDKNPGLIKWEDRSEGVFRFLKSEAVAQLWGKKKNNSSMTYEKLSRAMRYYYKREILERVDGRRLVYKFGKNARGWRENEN
# Method in brief: as §1
# [7] = target: SPI1 (Homo sapiens, UniProt P17947 1-270); details: protein: recombinant; tags: N-terminal GST; dsDNA, one strand shown
# Method in brief: as §1
# [8] = target: SPIB (Homo sapiens, UniProt Q01892 1-262); details: protein: recombinant; tags: N-terminal GST; dsDNA, one strand shown
# Method in brief: as §1
# [9] = target: T6, ELK3 (Homo sapiens, UniProt P41970 1-407); details: protein: recombinant; tags: N-terminal GST; dsDNA, one strand shown
# T6 sequence: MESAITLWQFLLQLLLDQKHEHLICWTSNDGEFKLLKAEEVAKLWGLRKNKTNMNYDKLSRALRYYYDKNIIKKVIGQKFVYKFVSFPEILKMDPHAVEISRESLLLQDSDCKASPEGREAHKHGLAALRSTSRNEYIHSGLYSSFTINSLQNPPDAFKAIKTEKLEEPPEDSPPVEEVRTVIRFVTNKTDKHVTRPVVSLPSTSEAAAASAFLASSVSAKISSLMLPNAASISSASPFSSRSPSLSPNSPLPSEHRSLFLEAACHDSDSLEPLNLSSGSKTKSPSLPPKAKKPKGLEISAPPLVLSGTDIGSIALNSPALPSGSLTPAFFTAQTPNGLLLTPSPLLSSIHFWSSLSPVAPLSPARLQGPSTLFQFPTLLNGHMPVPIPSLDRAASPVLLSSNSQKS
# Method in brief: as §1
# [10] = target: T7, FEV (Homo sapiens, UniProt Q99581 1-238); details: protein: recombinant; tags: N-terminal GST; dsDNA, one strand shown
# T7 sequence: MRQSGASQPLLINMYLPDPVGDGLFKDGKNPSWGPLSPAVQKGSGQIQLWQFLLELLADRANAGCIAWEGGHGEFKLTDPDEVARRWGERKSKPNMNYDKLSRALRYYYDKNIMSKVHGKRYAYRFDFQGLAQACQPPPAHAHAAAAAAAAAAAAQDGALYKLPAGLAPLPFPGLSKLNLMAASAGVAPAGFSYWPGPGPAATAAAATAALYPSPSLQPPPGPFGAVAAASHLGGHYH
# Method in brief: as §1
# [11] = target: ETV5 (Homo sapiens, UniProt P41161 1-510); details: protein: recombinant; tags: N-terminal GST; dsDNA, one strand shown
# Method in brief: as §1
# [12] = target: HSF1 (Homo sapiens, UniProt Q00613 1-529); details: protein: recombinant; tags: N-terminal GST; chain copies: 3; dsDNA, one strand shown
# Method in brief: as §1
# [13] = target: T8, SPIC (Homo sapiens, UniProt Q8N5J4 1-248); details: protein: recombinant; tags: N-terminal GST; dsDNA, one strand shown
# T8 sequence: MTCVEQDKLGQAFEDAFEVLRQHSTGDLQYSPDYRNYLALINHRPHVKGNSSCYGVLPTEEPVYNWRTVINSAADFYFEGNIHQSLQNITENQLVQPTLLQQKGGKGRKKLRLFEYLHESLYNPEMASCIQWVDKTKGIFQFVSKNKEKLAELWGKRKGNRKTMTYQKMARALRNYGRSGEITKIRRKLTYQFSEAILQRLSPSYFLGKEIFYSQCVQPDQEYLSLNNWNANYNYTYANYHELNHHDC
# Method in brief: as §1
# [14] = target: ELF4 (Homo sapiens, UniProt Q99607 1-663); details: protein: recombinant; tags: N-terminal GST; dsDNA, one strand shown
# Method in brief: as §1
# [15] = target: T9, ELK4 (Homo sapiens, UniProt P28324-2 1-405); details: protein: recombinant; tags: N-terminal GST; dsDNA, one strand shown
# T9 sequence: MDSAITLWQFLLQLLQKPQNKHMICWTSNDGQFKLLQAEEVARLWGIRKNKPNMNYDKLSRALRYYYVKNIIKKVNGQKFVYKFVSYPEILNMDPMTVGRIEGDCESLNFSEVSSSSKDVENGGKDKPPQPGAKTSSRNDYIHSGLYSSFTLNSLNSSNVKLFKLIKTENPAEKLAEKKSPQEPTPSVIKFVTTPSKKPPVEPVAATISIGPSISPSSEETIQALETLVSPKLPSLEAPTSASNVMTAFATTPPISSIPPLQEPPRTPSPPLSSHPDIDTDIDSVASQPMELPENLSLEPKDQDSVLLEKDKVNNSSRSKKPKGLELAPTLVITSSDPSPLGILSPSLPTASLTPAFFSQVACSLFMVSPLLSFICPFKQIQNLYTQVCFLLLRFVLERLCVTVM
# Method in brief: as §1
# [16] = target: T10, ETV2 (Homo sapiens, UniProt O00321 1-342); details: protein: recombinant; tags: N-terminal GST; dsDNA, one strand shown
# T10 sequence: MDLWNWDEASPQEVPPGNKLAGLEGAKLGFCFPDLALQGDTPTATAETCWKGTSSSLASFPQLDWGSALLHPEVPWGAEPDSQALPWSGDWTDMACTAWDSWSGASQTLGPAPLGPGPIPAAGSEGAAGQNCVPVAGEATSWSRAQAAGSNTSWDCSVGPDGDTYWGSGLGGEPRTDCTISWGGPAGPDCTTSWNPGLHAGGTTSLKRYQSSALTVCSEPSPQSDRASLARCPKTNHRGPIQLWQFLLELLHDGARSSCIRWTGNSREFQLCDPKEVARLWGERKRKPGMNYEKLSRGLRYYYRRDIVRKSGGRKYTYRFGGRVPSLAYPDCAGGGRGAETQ
# Method in brief: as §1
# [17] = target: T11, ELF3 (Homo sapiens, UniProt P78545 1-371); details: protein: recombinant; tags: N-terminal GST; dsDNA, one strand shown
# T11 sequence: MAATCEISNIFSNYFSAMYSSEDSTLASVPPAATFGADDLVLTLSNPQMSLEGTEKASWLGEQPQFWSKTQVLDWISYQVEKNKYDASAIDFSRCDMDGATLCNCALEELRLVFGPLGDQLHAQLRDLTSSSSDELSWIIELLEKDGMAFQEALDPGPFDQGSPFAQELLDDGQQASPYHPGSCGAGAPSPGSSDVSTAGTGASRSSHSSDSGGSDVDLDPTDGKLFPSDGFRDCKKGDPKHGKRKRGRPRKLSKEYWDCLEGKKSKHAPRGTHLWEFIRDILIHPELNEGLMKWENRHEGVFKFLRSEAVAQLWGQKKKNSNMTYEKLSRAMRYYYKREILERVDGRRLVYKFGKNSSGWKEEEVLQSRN
# Method in brief: as §1
# [18] = target: CRX (Homo sapiens, UniProt O43186 1-299); details: protein: recombinant; tags: N-terminal GST; dsDNA, one strand shown
# Method in brief: as §1
# [19] = target: ETV1 (Homo sapiens, UniProt P50549 1-477); details: protein: recombinant; tags: N-terminal GST; dsDNA, one strand shown
# Method in brief: as §1
# Chain of HSF1 (Q00613 whole entry): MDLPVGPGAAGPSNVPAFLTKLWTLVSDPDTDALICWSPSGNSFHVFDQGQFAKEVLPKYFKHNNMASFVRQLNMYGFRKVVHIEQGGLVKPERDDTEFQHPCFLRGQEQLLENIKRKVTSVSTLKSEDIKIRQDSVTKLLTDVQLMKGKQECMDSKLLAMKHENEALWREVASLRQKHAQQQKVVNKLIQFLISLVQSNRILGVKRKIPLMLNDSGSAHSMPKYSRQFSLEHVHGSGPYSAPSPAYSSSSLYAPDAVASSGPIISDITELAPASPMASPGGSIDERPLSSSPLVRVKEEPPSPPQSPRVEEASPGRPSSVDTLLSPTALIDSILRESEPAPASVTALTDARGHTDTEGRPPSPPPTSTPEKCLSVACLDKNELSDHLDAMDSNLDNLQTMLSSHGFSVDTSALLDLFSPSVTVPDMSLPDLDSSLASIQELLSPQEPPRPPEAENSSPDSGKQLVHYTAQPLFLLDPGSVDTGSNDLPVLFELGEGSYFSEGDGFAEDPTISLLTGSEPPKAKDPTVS
# Chain of ETV5 (P41161 whole entry): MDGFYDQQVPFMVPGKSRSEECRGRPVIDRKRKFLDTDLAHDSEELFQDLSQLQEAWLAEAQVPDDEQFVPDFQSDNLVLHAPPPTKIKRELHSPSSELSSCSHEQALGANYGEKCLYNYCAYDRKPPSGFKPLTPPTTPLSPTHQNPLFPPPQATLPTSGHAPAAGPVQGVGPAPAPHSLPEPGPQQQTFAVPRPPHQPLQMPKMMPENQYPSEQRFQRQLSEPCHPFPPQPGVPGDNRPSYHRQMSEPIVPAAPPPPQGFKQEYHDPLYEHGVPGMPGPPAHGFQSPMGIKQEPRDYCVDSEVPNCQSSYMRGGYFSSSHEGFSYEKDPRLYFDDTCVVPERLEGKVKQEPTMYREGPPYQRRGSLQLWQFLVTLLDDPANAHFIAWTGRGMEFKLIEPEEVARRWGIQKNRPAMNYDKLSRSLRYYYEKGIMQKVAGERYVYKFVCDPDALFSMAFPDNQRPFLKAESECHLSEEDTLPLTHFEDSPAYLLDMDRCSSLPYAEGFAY
# Chain of ELF1 (P32519 whole entry): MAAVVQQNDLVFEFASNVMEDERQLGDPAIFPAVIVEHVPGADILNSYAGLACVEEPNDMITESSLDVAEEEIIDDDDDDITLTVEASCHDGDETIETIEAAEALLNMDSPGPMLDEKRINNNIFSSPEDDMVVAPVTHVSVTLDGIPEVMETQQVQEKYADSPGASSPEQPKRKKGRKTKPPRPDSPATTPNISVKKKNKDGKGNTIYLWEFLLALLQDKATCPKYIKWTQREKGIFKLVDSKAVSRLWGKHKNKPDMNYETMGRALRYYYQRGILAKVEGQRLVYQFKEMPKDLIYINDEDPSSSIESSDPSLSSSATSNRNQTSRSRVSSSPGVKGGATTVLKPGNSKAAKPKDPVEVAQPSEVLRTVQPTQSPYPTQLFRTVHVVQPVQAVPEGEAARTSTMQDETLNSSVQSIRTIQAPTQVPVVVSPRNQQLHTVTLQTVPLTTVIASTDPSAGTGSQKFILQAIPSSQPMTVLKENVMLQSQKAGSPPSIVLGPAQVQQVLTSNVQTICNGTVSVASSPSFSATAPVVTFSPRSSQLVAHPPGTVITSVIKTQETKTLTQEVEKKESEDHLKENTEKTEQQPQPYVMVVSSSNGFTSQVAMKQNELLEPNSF
# Chain of ELF4 (Q99607 whole entry): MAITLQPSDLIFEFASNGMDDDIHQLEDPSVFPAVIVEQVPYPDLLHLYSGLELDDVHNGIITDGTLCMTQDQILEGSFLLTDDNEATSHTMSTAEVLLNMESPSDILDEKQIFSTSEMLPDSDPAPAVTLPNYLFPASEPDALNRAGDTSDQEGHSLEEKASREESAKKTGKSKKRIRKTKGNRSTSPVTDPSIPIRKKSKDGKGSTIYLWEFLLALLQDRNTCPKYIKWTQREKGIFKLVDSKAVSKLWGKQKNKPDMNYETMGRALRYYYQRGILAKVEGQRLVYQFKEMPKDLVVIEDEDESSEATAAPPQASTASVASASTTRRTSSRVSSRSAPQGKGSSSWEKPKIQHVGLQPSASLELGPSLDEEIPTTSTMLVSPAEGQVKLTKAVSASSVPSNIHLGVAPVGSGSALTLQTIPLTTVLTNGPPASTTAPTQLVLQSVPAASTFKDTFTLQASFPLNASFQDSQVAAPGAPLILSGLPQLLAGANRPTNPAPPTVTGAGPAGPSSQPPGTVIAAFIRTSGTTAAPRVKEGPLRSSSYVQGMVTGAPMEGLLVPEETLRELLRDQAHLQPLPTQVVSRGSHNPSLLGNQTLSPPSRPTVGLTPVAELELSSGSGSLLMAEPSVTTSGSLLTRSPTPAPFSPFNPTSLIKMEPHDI
# Chain of ETV1 (P50549 whole entry): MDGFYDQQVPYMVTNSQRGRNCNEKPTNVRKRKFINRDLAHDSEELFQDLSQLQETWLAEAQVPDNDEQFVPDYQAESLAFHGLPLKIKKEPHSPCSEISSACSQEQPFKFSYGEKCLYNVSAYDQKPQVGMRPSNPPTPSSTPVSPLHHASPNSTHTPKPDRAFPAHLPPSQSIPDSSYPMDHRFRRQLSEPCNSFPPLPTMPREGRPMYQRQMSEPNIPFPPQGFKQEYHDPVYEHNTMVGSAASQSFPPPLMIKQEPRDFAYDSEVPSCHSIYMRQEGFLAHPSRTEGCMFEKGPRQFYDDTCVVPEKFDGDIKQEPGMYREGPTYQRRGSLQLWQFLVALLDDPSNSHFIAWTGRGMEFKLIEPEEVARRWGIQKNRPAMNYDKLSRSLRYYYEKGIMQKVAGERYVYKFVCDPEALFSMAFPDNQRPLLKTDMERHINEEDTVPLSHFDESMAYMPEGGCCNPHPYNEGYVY
# Chain of SPIB (Q01892 whole entry): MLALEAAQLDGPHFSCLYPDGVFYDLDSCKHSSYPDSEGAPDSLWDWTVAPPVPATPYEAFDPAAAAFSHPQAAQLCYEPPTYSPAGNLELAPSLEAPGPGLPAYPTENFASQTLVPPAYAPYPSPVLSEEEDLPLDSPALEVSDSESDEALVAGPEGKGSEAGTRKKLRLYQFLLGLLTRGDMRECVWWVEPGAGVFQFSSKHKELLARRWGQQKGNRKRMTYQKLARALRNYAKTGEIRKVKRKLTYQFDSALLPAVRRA
# Chain of CRX (O43186 whole entry): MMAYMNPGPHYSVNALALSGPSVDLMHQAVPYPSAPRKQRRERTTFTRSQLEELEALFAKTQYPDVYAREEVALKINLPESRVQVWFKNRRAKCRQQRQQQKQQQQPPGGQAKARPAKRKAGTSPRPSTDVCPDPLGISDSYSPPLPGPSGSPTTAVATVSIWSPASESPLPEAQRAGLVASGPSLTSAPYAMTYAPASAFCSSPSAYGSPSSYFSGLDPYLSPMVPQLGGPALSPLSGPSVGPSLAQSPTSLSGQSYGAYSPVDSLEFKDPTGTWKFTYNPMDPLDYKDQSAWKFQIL
sequence,measurement,setting,value
GCGACT,binding signal,[1],"1.15 fold enrichment (6-mer frequency, TF over GST control)"
same,binding signal,[2],"1.26 fold enrichment (6-mer frequency, TF over GST control)"
same,binding signal,[3],"1.13 fold enrichment (6-mer frequency, TF over GST control)"
same,binding signal,[4],"1.24 fold enrichment (6-mer frequency, TF over GST control)"
same,binding signal,[5],"1.22 fold enrichment (6-mer frequency, TF over GST control)"
same,binding signal,[6],"1.21 fold enrichment (6-mer frequency, TF over GST control)"
same,binding signal,[7],"1.2 fold enrichment (6-mer frequency, TF over GST control)"
same,binding signal,[8],"1.33 fold enrichment (6-mer frequency, TF over GST control)"
same,binding signal,[9],"1.25 fold enrichment (6-mer frequency, TF over GST control)"
same,binding signal,[10],"1.31 fold enrichment (6-mer frequency, TF over GST control)"
same,binding signal,[11],"1.28 fold enrichment (6-mer frequency, TF over GST control)"
same,binding signal,[12],"1.11 fold enrichment (6-mer frequency, TF over GST control)"
same,binding signal,[13],"1.28 fold enrichment (6-mer frequency, TF over GST control)"
same,binding signal,[14],"1.13 fold enrichment (6-mer frequency, TF over GST control)"
same,binding signal,[15],"1.28 fold enrichment (6-mer frequency, TF over GST control)"
same,binding signal,[16],"1.55 fold enrichment (6-mer frequency, TF over GST control)"
same,binding signal,[17],"1.05 fold enrichment (6-mer frequency, TF over GST control)"
same,binding signal,[18],"1.14 fold enrichment (6-mer frequency, TF over GST control)"
same,binding signal,[19],"1.22 fold enrichment (6-mer frequency, TF over GST control)"
